Reference: PubChem BioAssay AID1030 (National Center for Advancing Translational Sciences (NCATS), 2008)
Screen size: about 220,000 compounds; about 16,000 (7.3%) were called active. Roughly 25% stayed inconclusive and do not appear here. This is one part of a sample in which actives are shown more often than they occur. Calls come from the whole dose curve; as a rule, active = well fitted inhibition curve with a large enough effect (not every such curve was filed as active); inconclusive = small, poorly fitted or top-dose-only effect, or another doubt; inactive = no such curve, though single readings can be large or run the other way.

Molecular target: Aldehyde dehydrogenase 1A1 (Homo sapiens) (UniProt P00352)
Assay: qHTS Assay for Inhibitors of Aldehyde Dehydrogenase 1 (ALDH1A1);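 for activity, negative = inhibition: plate controls were no enzyme wells and a reference inhibitor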
Settings: Purified ALDH1A1, NADH fluorescence, propionaldehyde substrate; series mostly up to 75.3 µM; activity, negative = inhibition: at the top concentration
Potency is the fitted concentration of half-maximal effect.

Chain of Aldehyde dehydrogenase 1A1 (Homo sapiens) (P00352 whole entry, looked up): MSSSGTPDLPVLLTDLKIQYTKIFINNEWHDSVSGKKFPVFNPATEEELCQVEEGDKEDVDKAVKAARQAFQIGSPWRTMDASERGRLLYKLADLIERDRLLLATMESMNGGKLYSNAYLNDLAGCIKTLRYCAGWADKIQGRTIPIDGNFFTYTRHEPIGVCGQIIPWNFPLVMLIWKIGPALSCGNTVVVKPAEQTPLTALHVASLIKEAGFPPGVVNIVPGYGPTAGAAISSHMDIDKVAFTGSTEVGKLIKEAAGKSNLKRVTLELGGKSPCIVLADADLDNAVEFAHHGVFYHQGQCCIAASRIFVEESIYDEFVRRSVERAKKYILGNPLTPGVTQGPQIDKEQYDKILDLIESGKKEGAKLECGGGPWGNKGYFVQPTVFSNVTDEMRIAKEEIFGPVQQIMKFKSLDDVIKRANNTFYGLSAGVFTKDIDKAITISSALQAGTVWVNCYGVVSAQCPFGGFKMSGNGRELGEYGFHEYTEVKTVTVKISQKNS

activity, negative = inhibition, inactive:
CCOC(=O)c1sc(NC(=O)CSc2n[nH]c(CC)n2)nc1C -0.18%
Cc1cccc(CCNS(=O)(=O)c2ccc(S(=O)(=O)NC3CCCC3)cc2)c1 -12.2%
O=C(Cc1ccc([N+](=O)[O-])cc1)N/N=C/c1ccco1 -3.71%
COc1cc(C(F)(F)F)c(C(=O)N(C)c2ccc(Cl)cc2)cn1 13.8%
Cc1cc(NC(=O)CSCc2ccccc2C)no1 -0.887%
CCC(C)(C)NC(=O)C1c2ccccc2Oc2ccccc21 -1.36%
COc1cc(/C=N/N=C(\N)c2nonc2N)cc(OC)c1OC -1.07%
O=S(=O)(Cc1ccccc1)c1nc2ccccc2n1Cc1ccccn1 2.81%
Cc1ccc(C(=O)NCC2CCCO2)o1 (centres undefined) 7.91%
Cc1cc(C)nc(/N=C2\NC(=O)CC(C(=O)O)N2c2ccc(Cl)cc2Cl)n1 (centres undefined) 13.7%
O=C(c1ccccn1)c1ncc(C(F)(F)F)cc1Cl 17.1%
CC(=O)CCC(=O)c1ccc2ccccc2c1 -5.73%
CCOC(=O)c1c(NC(=O)/C=C/c2ccco2)sc(C)c1C -9.12%
COc1cc(C(=S)N2CCOCC2)cc(OC)c1OC(=O)c1cc([N+](=O)[O-])c(C)c([N+](=O)[O-])c1 -15.4%
OCCNCCOc1ccc(Cl)c(Cl)c1 -8.88%
COCC(=O)Nc1ccc(Br)cc1 5.23%
Cc1ccc(CC2CC(=O)N(c3ccc4c(c3)OCCO4)C2=O)cc1 (centres undefined) -14.9%
COc1ccc2nc(NC(=O)[C@@H]3CCCN3C(=O)c3cccs3)sc2c1 15.3%
Cc1ccc(NC(=O)O[C@@H]2C(=O)c3cc(Br)ccc3O[C@H]2c2ccc3c(c2)OCO3)cc1Br -1.23%
CCc1ccc(NC(=O)Cn2nc(C)c([N+](=O)[O-])c2C)cc1 -3.12%
CN(Cc1ccccc1)C(=O)CCc1ccccc1 0.149%
COc1ccc(NC(=S)N2CCCC(CO)C2)c(OC)c1 (centres undefined) 4.06%
Clc1ccc(-c2csc(-c3ccncc3)n2)cc1 -2.8%
CCn1c(SCC(=O)c2ccc3ccccc3c2)nnc1-c1cccs1 -10.3%
CCN(CC)C(=O)CN(c1cccc([N+](=O)[O-])c1)S(=O)(=O)c1ccccc1 6.73%
CN(C)C=NC(=O)c1cccn1-c1ncc(C(F)(F)F)cc1Cl 4.08%
CCn1c(COc2ccccc2)nnc1SCC(=O)NCc1ccco1 12.4%
CCOC(=O)c1c(NC(=S)NC(=O)c2ccco2)sc2c1CCCC2 18.1%
CCCCNC(=O)N1CCN(S(C)(=O)=O)CC1 -0.297%
Cc1cccc(NC(=O)Nc2nnc(-c3ccccc3)o2)c1 6.3%
O=C(COc1ccccc1)Nc1ccc(N2CCN(C(=O)c3cccs3)CC2)cc1 -11.5%
CNC(=O)C(=O)N/N=C/c1ccccn1 -4.05%
CN1C(=O)/C(=C\c2cc(Br)cs2)c2ccccc21 -2.78%
COc1ccc(C2C(C(=O)N3CCN(c4ccc(OC)cc4)CC3)c3ccccc3C(=O)N2C)cc1 (centres undefined) 8.86%
CC(C)(O)C(=O)NN(C(=O)c1ccccc1)c1cccc(Br)c1 7.28%
COn1c(-c2ccc(Cl)cc2Cl)nc2ncccc21 15.4%
Cc1ccc2c(c1)C1CN(C)CCC1N2C(=S)Nc1ccc(Cl)cc1Cl (centres undefined) -11.2%
O=C1NC2(CCCCCC2)C(=O)N1CCS(=O)(=O)Oc1ccccc1 -2.26%
CCOc1ccc(N(CC(=O)NCc2ccc(OC)cc2)S(=O)(=O)c2c(C)noc2C)cc1 -6.14%
COc1ccc(CCNC(=O)c2ccc(CS(=O)(=O)c3ccc(Br)cc3)o2)cc1OC 21.2%
COc1ccccc1CNC(=O)CNC(=O)c1cn(-c2ccccc2OC)c(=O)c2ccccc12 -5.29%
CCCCNC(=O)C(=O)c1ccccc1NC(C)=O -5.94%
COC(=O)c1ccc(NC(=S)NN2CCOCC2)cc1 -0.42%
O=C1COc2ccc(C(=O)COC(=O)c3cccnc3Cl)cc2N1 -2.97%
Cc1ccc(NC(=O)Nc2cccc(C(F)(F)F)c2)nc1 -7.02%
Cc1cccc(C)c1NC(=O)CNC(=O)Cc1ccc(Br)cc1 7.71%
CCC1(CC)NC(=O)N(CC(=O)OCC(=O)NC(=O)c2ccccc2)C1=O -4.7%
COc1cccc(NC(=O)CN(C)S(=O)(=O)c2ccc(C)cc2)c1 -2.08%
O=C(NNC(=O)c1cnccc1C(F)(F)F)c1ccc(Cl)cc1 10.2%
Cc1ccc(NC(=O)C2(N3CCC3=O)CCCCC2)cc1 1.58%
Cc1c(NC(=O)CCC2CCCCC2)cc(C(=O)N2CCOCC2)cc1[N+](=O)[O-] 3.98%
O=C(COc1ccc(Br)cc1F)NC1CCN(Cc2ccccc2)CC1 6.09%
Cc1ccc(-c2nc3c(cnn3-c3ccccc3)c(=O)o2)cc1 -7.8%
O=C(CCC(=O)c1cccs1)NC1CCCCCC1 -13.8%
CC1(C)O[C@@H]2C[C@@H]3[C@H]4C[C@@H](F)C5=CC(=O)C=C[C@]5(C)[C@@]4(F)[C@@H](O)C[C@]3(C)[C@]2(C(=O)CO)O1 12.1%
CCN(CC)CC1(O)CCN(C(=O)c2ccc(Cl)c(Cl)c2)CC1 -1.58%
C=C(C)CNC(=S)Nc1ccc(S(=O)(=O)Nc2cnc3ccccc3n2)cc1 0.013%
CC(C(=O)N=Nc1c(O)n(C)c2ccc(Br)cc12)n1cnc2ccccc2c1=O (centres undefined) -6.13%
Cn1cccc1Cc1nnc(SCC(=O)NCCc2ccccc2)n1-c1ccc(F)cc1 -0.308%
S=C(NC1CCCCC1)NN1CCOCC1 1.83%
COc1ccc(C2CC(c3cccs3)Nc3nnnn32)cc1 (centres undefined) -3.25%
COc1ccc(Cl)cc1N(CC(=O)N/N=C/c1ccc(OCC(N)=O)cc1)S(C)(=O)=O 3.79%
O=C(CSc1nc2ccccc2[nH]1)c1cccs1 4.01%
CCSC1=NCCN1C(=O)c1ccc(S(=O)(=O)N(CC)CC)cc1 -7.18%
Cc1cc(O)ccc1NC1=CC(=O)CC(C)(C)C1 -4.46%
O=C(CSc1nnc(-c2cccnc2)n1Cc1ccco1)c1ccc(Cl)cc1 -9.79%
CC(NC(=O)COC(=O)c1ccc2c(c1)OCO2)c1ccccc1 (centres undefined) -4.82%
Cc1ccc(/C=N/NC(=O)Cn2ccc(C(F)(F)F)n2)o1 2.52%
COc1ccc(N2CCN(c3ccc([N+](=O)[O-])cc3Cl)CC2)cc1 4.73%
CC(C)[C@H](NC(=O)c1ccc(F)cc1)C(=O)OCC(=O)NC(=O)c1cccn1C -0.435%
O=C(NC1CCN(Cc2ccccc2)CC1)c1cc(Br)c(Br)[nH]1 5.04%
Cc1c(/C=N\NC(=O)c2cc3ccccc3o2)c2ccccc2n1C 3.07%
O=C1CC(c2c(F)cccc2Cl)C(n2cncn2)C(O)=C1C1NCCc2ccccc21 (centres undefined) 1.49%
COc1ccc(-c2ccc(OC(=O)NC3CCS(=O)(=O)C3)cc2)cc1 (centres undefined) 8.45%
COC(=O)Nc1c(C)n(C)n(-c2ccccc2)c1=O 4.54%
O=C(Nc1cccc(C(F)(F)F)c1)c1cnccn1 4.04%
CCCCN(CC)CCCNC(=O)c1ccc(CSc2nc3ccncc3[nH]2)cc1 5.75%
CCOc1ccc(S(=O)(=O)NCC2CCCO2)cc1 (centres undefined) -7.57%
CCOCCCNCc1ccc(OCc2ccc(F)cc2)c(OC)c1 0.342%
CC1=NN(C(=O)CCCc2ccccc2)C(O)(C(F)(F)F)C1 (centres undefined) 0.404%
O=C(CC1CCCCC1)NCc1ccc(F)cc1 6.96%
Cc1cc(NC(=O)CN2CCCC(C)C2)n(-c2nc3ccccc3s2)n1 (centres undefined) 0.548%
NC(=O)c1ccccc1N(Cc1ccccc1)S(=O)(=O)c1ccccc1 3.35%
Cc1ccc(NC(=O)C(=O)NCc2ccc(/C=N/NC(=O)c3c(C)nc4cc(C)ccn34)o2)cc1 -4.69%
CCCC(c1nnnn1C(C)(C)C)N1CCN(Cc2ccccc2)CC1 (centres undefined) -2.73%
Cc1ccc(C)c(NC(=O)CCC(=O)N/N=C2/CC(=O)CC(C)(C)C2)c1 -0.74%

Potency, active:
COc1ccc(C(CCN(Cc2ccc(OC)c(OC)c2)C(=O)CCl)c2ccccc2)cc1 (centres undefined) 3.55 µM
COc1cccc(OC)c1C(=O)Nc1nnc(C(C)C)s1 7.08 µM
CNC(=O)c1c(NC(NC(=O)c2ccco2)C(=O)c2ccc(Cl)cc2)sc2c1CCCC2 (centres undefined) 14.1 µM
CC1(C)Oc2ccc3ccc(=O)oc3c2/C(=C/NCCO)C1=O 25.1 µM
COC(=O)C1=C(C)N(C)C(=O)NC1c1ccc([N+](=O)[O-])o1 (centres undefined) 25.1 µM
COc1cccc(NC(=O)c2nn(C34CC5CC(CC(C5)C3)C4)cc2[N+](=O)[O-])c1 0.224 µM
CCN(CC)S(=O)(=O)c1ccc(N2CCCC2)c(NS(=O)(=O)c2cccs2)c1 0.282 µM
O=C(N/N=C/C=C/c1ccco1)c1cccs1 2 µM
COC(=O)c1cc(C(=O)OC)cc(N2C(=O)CC(N3CCN(c4ccccc4)CC3)C2=O)c1 (centres undefined) 31.6 µM
CC(CNC(=O)c1ccc(Br)o1)NC(=O)c1ccc(Br)o1 (centres undefined) 28.2 µM
Cc1[nH]n(C)c(=O)c1C(=O)c1c(-c2c(Cl)cccc2Cl)noc1C 8.91 µM
COc1ccc(CS(=O)/C(Cl)=C(/Cl)C(=O)Nc2ccc(OC)nc2)cc1 (centres undefined) 8.91 µM
O=[N+]([O-])c1cc([N+](=O)[O-])c2cccnc2c1O 25.1 µM
Cc1nn(Cc2ccccc2)c2c1C(c1ccccc1)C(C#N)=C(N)O2 (centres undefined) 7.08 µM
CCOC(=O)CNC(=O)CSc1nnnn1-c1cc(C)ccc1C 7.08 µM
FC(F)Oc1ccc(NC(=S)NCc2ccco2)cc1Cl 14.1 µM
COc1ccc(S(=O)(=O)Nc2ccc(O)c(Sc3nc4ccccc4s3)c2)cc1 17.8 µM
CCOc1cc(/C=C2/N=C(c3ccc(C(C)(C)C)cc3)OC2=O)cc(Cl)c1OS(C)(=O)=O 22.4 µM
Cc1cc(C=O)c(C)n1-c1ccc(NC2CCCCC2)c([N+](=O)[O-])c1 5.62 µM
COCCCNC(=S)NC(=O)c1ccc([N+](=O)[O-])cc1 20 µM
O=C1CN(C(=O)CN2C(=O)NC3(CCCCC3)C2=O)c2ccccc2N1 15.8 µM
CCN1CCC(=NNC(=O)c2ccc(C)c([N+](=O)[O-])c2)CC1 4.47 µM

Potency, inactive:
CCCCc1ccc(NC(=S)NCCCN2CCOCC2)cc1
